# Assay results reported in the supplement of paper PMC10105736.
# A number with no mark means an inactive call.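 Rule for the calls: active = MAPPIT score above the 99th percentile of random reference set scores in the same batch; inactive = at or below it.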
# Legend:
# Test in all cases: MAPPIT interaction score (arbitrary units); higher = stronger binary interaction signal, active = hit call of the paper
# CG11723 = conditions: MAPPIT configuration: N-N; pair source set: screen_2
# CG31624 = conditions: MAPPIT configuration: N-N; pair source set: screen_2
# CG11275 = conditions: MAPPIT configuration: N-N
# CG11570 = conditions: pair source set: RRS
# MFS16 = conditions: MAPPIT configuration: N-N; pair source set: DPIM
# Tsp = conditions: MAPPIT configuration: N-N; pair source set: DPIM
# CG10874 = conditions: MAPPIT configuration: N-N; pair source set: Lit-BS-16
# RpL38 = conditions: MAPPIT configuration: N-N; pair source set: Curagen_high_conf
# bond = conditions: MAPPIT configuration: N-N; pair source set: Curagen_low_conf
# CG10616 = conditions: MAPPIT configuration: N-N; pair source set: Finley_Y2H
# CG11596 = conditions: MAPPIT configuration: N-N; pair source set: Finley_Y2H
# CG11555 = conditions: MAPPIT configuration: N-N; pair source set: Curagen_high_conf
# CG5708 = conditions: MAPPIT configuration: N-C; pair source set: screen_4
# CG8159 = conditions: MAPPIT configuration: N-N; pair source set: Curagen_low_conf
# CG11327 = conditions: MAPPIT configuration: N-C; pair source set: screen_3
# 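Note: HEK293T cells with Epo stimulation, STAT-responsive firefly luciferase reporter, fold induction versus unstimulated cells divided by the larger fold induction of two negative controls lacking either bait or prey.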
binder,measurement,setting,value
su(sable) (protein) MSVALADEPLIDLEEDLEDGEIDDDEEDEQQSSKIQVQKKTFVGDDDVQFVGVEAKNQNDDEDVVYVGPSTDAVCLQNSNSTKSKKPRPLEDDHASSIELAIANALKKKGIEPPMPRMRSSNQDTSDQSLEGSGEGLATANPLLQSTRSSRRRKRKKEREREQKKDKEQQNRSRRDENDVSVVPGGVEDMDEYEMMNVRGGSPPPGGAAPPLSSCGQRFSGADWDMDDGSAATGAAGLGAGGGGGYNSHSSYDSYSDEETNGPGLMNQRRRTRRDNEKEHQRGVNNRKRRDRDRLEGGLAGSGSKRNRRDSGEGGGGGQEKMGGSNRVEPRKLELCKFYLMDCCAKRDKCSYMHKEFPCKYYYLGMDCYAGDDCLFYHGEPLSEQLRNVLLKHMETAPKEILGDFKRISRDIAIVQMTRRHEQLCDQLNRENTWNSIGCGLMGKRQDHQMQQQQQQLQHQQLQQQQEQQQTQQQAAADGGGCIPSLLDMVINPPLSENKRKSRWTEKMGAKAAAGAAGSSERDSTSPDAKPLPPHLDLANLSHVLSAENMAKLNKLGITNLEQMLQVPFGQLTEAGLTLVEIGEIQRKAEDAKPQTQAELESSTPPSKRETEANNSNSKSNGLIMVDYTQYLKDAHVSFSGNDPLDDDRDDDEQLIIDDGNDSTAEEDQQPKKAKAPPAATHESSTEEAPLPSVFDLPSFMNNMLGQGSSARQLLPASATSPNQENAHLPGGDQSTHKSAPIGGGTSTNVLGRILFGDKQSDPEARAAFYRDIIRNPFKAHSGDGDVDSSNENSNSNSHSLTPTPTPEPGSQSPKPEDHDQDMPELPVIAPALPPTTPSLYVRRSMYDFDPVKEQEHGRQELLTEEKEQYQRDTDMRLPFEPMKHYMPATEIDAAIFSHTPIRWQLHEVTIEESSYAQIRASALHKEQRELRDPRMRRILGLPETPDNSGPLGSVPIMGPSSFSVDNIARCATTIASPDLETAVRDSTPSSPPPSVVNLPSMSVPPPSMRVPPPNIQVEKPTVRTDPRRDPRRAVLQAPTKGASTANTTAPNASGGSKQISEIRSLLQVSNWYNNLGTNNKIMVNQQLALVFTELKKFHQLPNDAPKIFDVSFIVNNTTLQQIFAKLFIFVDDNGEVVQIPEEPNGNGAALGGGGDSGGGVGGGGGGGGVVLPNLSQPPPNLSQMLRLPPPNIRMLRMSGMMMQMGNVGPPFNQPPPRGGLMGMPPNGNGLNQGVGNLGGLGQLGINQGGGPVPNGNPFNPFGGNNGGGAGVMNNMNSMGNMGMGFNNFNNNGGRGGHFPGGGSGGNGNGNNRNQRGGNHRNRNI,MAPPIT interaction score,CG11723,0.327
same,MAPPIT interaction score,CG31624,1.52
Lcp2 (protein) MFKFVMILAVVGVATALAPVSRSDDVHADVLSRSDDVRADGFDSSLHTSNGIEQAASGDAHGNIHGNFGWISPEGEHVEVKYVANENGYQPSGAWIPTPPPIPEAIARAVAWLESHPPAPEHPRHH,MAPPIT interaction score,CG11275; pair source set: Curagen_high_conf,0.91
mRpS24 (protein) MNFLKKLLPQVATEVQQLSRSGFHTSSVCCRVQSGRYRITTKRNRPLTYEMANPPHFIGHRKSWNSWNTSTMKDALRPSQTAIEDVFIRKFVTGTWHALVCSEVIIKRQHNTIRIAALIRQAITPRKMYFLIGYTEELLSYWMQCPVTLELQTVGDKKDVVFKYI,MAPPIT interaction score,CG11570; MAPPIT configuration: N-C,0.0908
same,MAPPIT interaction score,CG11570; MAPPIT configuration: N-N,-0.09
same,MAPPIT interaction score,MFS16,0.186
same,MAPPIT interaction score,Tsp,0.192
gus (protein) MGQKISGGVKTVSRNDSQSTFKPIIPRELQADFVKPARIDILLDMPPASRDLQLKHSWNSEDRSLNIFVKEDDKLTFHRHPVAQSTDCIRGKVGLTKGLHIWEIYWPTRQRGTHAVVGVCTADAPLHSVGYQSLVGSTEQSWGWDLGRNKLYHDSKNCAGVTYPAILKNDEAFLVPDKFLVALDMDEGTLSFIVDQQYLGIAFRGLRGKKLYPIVSAVWGHCEITMRYIGGLDPEPLPLMDLCRRTIRQKIGRTNLEEHIQQLQLPLSMKTYLLYKNRR,MAPPIT interaction score,CG10874,0.809
same,MAPPIT interaction score,RpL38,0.363
same,MAPPIT interaction score,bond,0.0719
wbl (protein) MMHILVTLLLVAIHSIPTTWAVTCTGCVDLDELSFEKTVERFPYSVVKFDIAYPYGEKHEAFTAFSKSAHKATKDLLIATVGVKDYGELENKALGDRYKVDDKNFPSIFLFKGNADEYVQLPSHVDVTLDNLKAFVSANTPLYIGRDGCIKEFNEVLKNYANIPDAEQLKLIEKLQAKQEQLTDPEQQQNARAYLIYMRKIHEVGYDFLEEETKRLLRLKAGKVTEAKKEELLRKLNILEVFRVHKVTKTAPEKEEL,MAPPIT interaction score,CG10616,-0.151
TfIIFbeta (protein) MSKEDKEKTQIIDKDLDLSNAGRGVWLVKVPKYIAQKWEKAPTNMDVGKLRINKTPGQKAQVSLSLTPAVLALDPEEKIPTEHILDVSQVTKQTLGVFSHMAPSDGKENSTTSAAQPDNEKLYMEGRIVQKLECRPIADNCYMKLKLESIRKASEPQRRVQPIDKIVQNFKPVKDHAHNIEYRERKKAEGKKARDDKNAVMDMLFHAFEKHQYYNIKDLVKITNQPISYLKEILKDVCDYNMKNPHKNMWELKKEYRHYKTEEKKEEEHKSGSSDSE,MAPPIT interaction score,CG11596,0.174
PolE2 (protein) MDVDLLPLRKRITNTFKLCGFLIRSENSSYLAEQLLPFDAAERDKWLTVITENLQSQKLLTPHVERAALEKAINELNRVGLDEGETVFALIDAFTVPRFRYNQRIKKFELDTQPRQLLTAPRMKSDYMQQRYAMLLQKTLRHDLFAPAVIQDGVGAEAQAKKFKLQFAENLLATSAMKEAVVLGLLTQLKEGKFYVEDPTGCVQLDLTGARFHAGFFCEGCFVLAEGNYNNGVLKVDGLGFPPAEPANSSRAFFGTANTWGGESAKLLKYSAGLQELERTNTETTIVFLSDVRLDLPVVMEKLRQLFVGYDSCPPQAIVLMGPFTASTRNHHELRHHLDALGGLAAGCEQLKKQTDLILVPSSEDPTAPNILPRAPIPECLAAGLLKAWPRTQLATNPCRLQYCTQQIVVCRLDLMAKFCRNTLHFPEDTSQIEQHFARTIVCQGHLVPIHPIAMPVHWDYDPALWLYPLPDLIVMGDSCQSFSSSQHGCTVLNTGSFVKSKFAFKVYIPATRTIEDSEIPDELE,MAPPIT interaction score,CG11555,0.14
same,MAPPIT interaction score,CG5708,1.19
Adf1 (protein) MHTLTAAIEMDKLDANLEQQFDLNLIEAVKLNPVIYDRSHYNYKHFVRKAQTWKQIAETLGVPEQKCTKRWKSLRDKFAREMKLCQESRWRYFKQMQFLVDSIRQYRESLLGKCANGSQSANQVADPSQQQQAQQQTVVDIFAQPFNGSATTSAQALTHPHEITVTSDAQLATAVGKDQKPYFYEPPLKRERSEEEHSDNMLNTIKIFQNNVSQAVSAEDQSFGMVVTDMLNTLGVRQKAEAKVHIIKYLTDMQLLAQHNKY,MAPPIT interaction score,CG11275; pair source set: screen_1,2.6 (active)
same,MAPPIT interaction score,CG8159,-0.0528
Eh (protein) MNCKPLILCTFVAVAMCLVHFGNALPAISHYTHKRFDSMGGIDFVQVCLNNCVQCKTMLGDYFQGQTCALSCLKFKGKAIPDCEDIASIAPFLNALE,MAPPIT interaction score,CG11327,1.52
